According to PubChem BioAssay:
Active and inactive are the calls of the source.

test: CREB reporter modulators without forskolin, primary screen, cell-based, PC12, CRE-LacZ reporter, unstimulated (AID 1145); conditions: no forskolin, luminescence, 4.5 h, higher = more signal, called active from +8 up or from −8 down

z-score, inactive:
CCC#CCN(Cc1ccccc1Br)[C@H](/C=C/C1CC1)[C@@H](O)Cc1ccccc1 2.67
CCCCN1CC=CC23O[C@@H]4/C=C\CCCOC(=O)C4[C@H]2C(=O)N(CCO)[C@@H]3C1=O (stereo partly specified) -0.48
C=CCNC(=O)[C@@H]1[C@H]2C(=O)O[C@H](c3ccccc3)[C@H](c3ccccc3)N2[C@H](c2ccccc2OCCO)[C@@]12C(=O)N(C(=O)OCCOC)c1ccc(C#CC3(O)CCCCCC3)cc12 -1.02
O=C(C1N=C(c2ccc(OCCCO)cc2)N(c2ccccc2)O1)N1CCCCC1 (stereo unspecified) 0.0918
CN(C)CCCCCCNC(=O)[C@@H]1C[C@@H]2C(=O)N3CCC[C@H]3C(=O)N2[C@@H]1c1cccc(OCCO)c1 0.151
COC(=O)[C@@]1(Cc2ccccc2)[C@H]2c3cc(C(=O)N(C)C)n(Cc4ccc(C)o4)c3C[C@H]2CN1C(=O)c1ccccc1 -0.185
O[C@@H](Cc1ccccc1)[C@@H](/C=C/C1CC1)N(CC#Cc1ccccc1)Cc1ccccc1Br 2.41
COCC(=C=CC[C@H](O)c1ccc(OCCO)cc1)CCO 2.44
NCCCCCNC(=O)[C@H]1C[C@H]2C(=O)N3CCC[C@H]3C(=O)N2[C@H]1c1cccc(OCCO)c1 0.143
CCCC[C@@H]1C[C@H]1[C@@H](NC(=O)c1cccs1)c1ccccc1C(F)(F)F 0.587
CCOC(=O)C[C@H]1[C@H](OC(=O)Cc2ccc3c(c2)OCO3)[C@@H](NC(=O)C2CCCCC2)c2cc(OCCCO)ccc2N1C(=O)c1ccccc1 2.82
